ROMK primary = modulators of human ROMK potassium channel; B-score at 10 µM; Tet-inducible ROMK, thallium flux fluorescence; actives lie on both sides; hit rate 2% among 130,000; AID 1918;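 active = signal ratio slope over the read window, or its plate-corrected B-score, at least 3 SD from the plate mean, either direction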;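 also: B-score of the F/F0 ratio slope over 7 to 12 s after thallium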
Target sequence (P48048 whole entry, looked up): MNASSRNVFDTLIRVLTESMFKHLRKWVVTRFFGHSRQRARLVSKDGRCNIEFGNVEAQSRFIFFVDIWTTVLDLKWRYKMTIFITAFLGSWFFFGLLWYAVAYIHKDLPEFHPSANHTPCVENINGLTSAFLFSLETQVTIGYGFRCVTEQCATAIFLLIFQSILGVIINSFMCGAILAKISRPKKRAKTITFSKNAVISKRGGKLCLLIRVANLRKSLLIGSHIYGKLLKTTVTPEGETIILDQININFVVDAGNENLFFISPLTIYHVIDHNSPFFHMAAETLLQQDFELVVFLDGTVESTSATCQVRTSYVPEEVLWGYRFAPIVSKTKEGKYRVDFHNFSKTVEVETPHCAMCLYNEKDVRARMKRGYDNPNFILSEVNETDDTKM
Calpain2 inh = blocks pig calpain II enzyme activity | purified calpain II, fluorogenic peptide substrate, 30 min | hit rate 0.37% among 220,000 | AID 1236 | inhibition, % at 16 µM;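 active = inhibition above about 50%, limit read from the data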
Cl transport mod = KCC2 (human) Cl- transport modulation; Q9H2X9; KCC2 cells, thallium flux FluoZin-2 fluorescence; B-score of Tl+ flux slope (higher = more flux/activation; lower = inhibition) at 10 µM; hit rate 2.2% among 190,000; AID 1456;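 active = thallium flux slope and its plate-corrected score both differing from the plate sample mean at a set confidence after two filtering rounds, in either direction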;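 also: slope of fluorescence scaled to starting intensity during 10 to 20 s after thallium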
WT yeast gro inh = growth inhibition of WT yeast, mitochondrial fusion screen; mitochondrial fusion phenotypic screen, WT strain; inhibition, % at 10 µM; hit rate 2.1% among 190,000; in the data active = inhibition above about 58%; tested in S. cerevisiae
L major viab = inhibitors of Leishmania major promastigote growth. inhibition, % at 10 µM. Leishmania major promastigotes, resazurin fluorescence viability. hit rate 9% among 200,000; in the data active = inhibition above about 50%;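 also: promastigotes grown with compound for 44 hours at 28 °C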
The depositor's hits bear a star; i = inactive; · = no result shown; ! = not active in a repeat. In the library only some 12% were active in any assay of this set; here they are far more common.

SMILES	ROMK primary	Calpain2 inh	Cl transport mod	WT yeast gro inh	L major viab
CCOC(=O)C1(Cc2cccc(OC)c2)CCN(Cc2cnc(SC)nc2)CC1	-0.658	-18.9	·	12.2	82.2*
Cc1cc2nc3n(c2cc1C)CC1CC(C(=O)NCC2CC2)N(C)C31 (stereo not given)	·	10.0	0.767	·	·
O=S(=O)(c1ccccc1)c1cnn2c(C(F)(F)F)cc(-c3ccc(F)cc3)nc12	·	i	·	10.2	24.9
Cc1cccc(N/C=C/C(=C(C#N)C#N)N(C)C)c1	·	60.4*	·	-5.6	3.9
NC(=O)c1c(-c2ccc(Cl)cc2Cl)csc1NC(=O)Cc1ccccc1	·	16.0	-0.161	2.4	47.3
Cc1sc2ncn(CC(=O)OC(C)C)c(=O)c2c1C	-0.0518	-8.4	-0.136	-15.5	-4.0
C=CCN(CC=C)S(=O)(=O)c1ccc(NC(=S)NC(=O)c2ccco2)cc1	·	-23.0	8.14*	2.9	1.3
CCOc1ccc(-c2nnc(-c3cccs3)o2)cc1OCC	·	-182.7	-0.888	3.3	46.3
CCOc1ccc(NS(=O)(=O)c2ccc(N)cc2)cc1	·	-0.2	-0.214	24.2	14.5
Oc1ccc(Cl)cc1C=Nc1ccccc1Br	0.45	-3.6	0.292	-3.6	-10.1
Oc1ccc(Br)cc1-c1nc2cnccn2c1NC1CCCCC1	0.664	-82.4	-0.00775	46.8	85.3*
COCCCNC(=O)CSc1c2c(nc3ccc(Cl)cc13)CCCC2	0.688	-0.4	-0.0245	-16.1	24.7
O=C(/C=C/c1ccco1)Oc1cccc2cccnc12	·	-1.0	0.881	·	·
Cc1nc(-c2ccc(Cl)cc2)sc1C1(C)CC(c2ccc(C#N)cc2)=NO1 (stereo not given)	·	-20.2	0.633	·	·
CCOC(=O)C1CCN(Cc2cn(C)nc2-c2ccc(Oc3ccccc3)cc2)CC1	-0.0201	9.7	·	27.0	78.8*
O=c1[nH]c(C2CCCCC2)nc2ccccc12	-0.646	-11.6	0.466	-14.4	-1.5
CN1CCN(C(=S)NC(=O)c2cccc(S(=O)(=O)N(C)C)c2)CC1	1.45	12.3	-1.17	-16.6	-6.1
COc1ccc(OC)c(C(c2nnnn2C2CCCC2)N2CCN(c3ccc(F)cc3)CC2)c1 (stereo not given)	·	15.2	-0.891	20.5	91.8*
CCNC(=S)N1CCN(C(c2ccccc2)c2ccccc2)CC1	·	-10.9	0.113	51.0	0.4
O=C(CNC(=O)c1ccccc1)NC1(C(=O)NC2CCCCC2)CCCCC1	-0.323	-5.3	0.851	-5.1	-2.9
CCOC(=O)C(CCCOc1ccc(C)cc1)C(=O)OCC	-0.0167	12.2	0.0933	11.1	-5.7
Fc1ccc(Nc2ccnc(Nc3ccc(F)cc3)n2)cc1	·	16.3	-0.123	74.8	94.7*
CCCCNC(=S)NC(=O)c1ccc(Cl)cc1Cl	·	47.6	5.3*	26.9	0.7
Oc1ccccc1-c1nc(N2CCCC2)c2ccccc2n1	0.252	-294.7	-0.0302	-2.0	0.0
O=C(O)CC/C(=N/Nc1ncc(C(F)(F)F)cc1Cl)C(=O)O	-0.0126	8.2	-0.282	-1.6	-1.6
SMILES	ROMK primary	Calpain2 inh	Cl transport mod	WT yeast gro inh	L major viab
C=CCN(CC=C)S(=O)(=O)c1ccc(NC(=S)NC(=O)Cc2ccc(OC)cc2)cc1	-0.554	10.8	·	25.0	61.5*
Cc1cccc(NC(=O)c2ccc(COc3ccc(Cl)cc3Cl)o2)n1	0.43	38.8	·	59.7*	4.7
COC(=O)C1CSc2[nH]c(=O)sc2C1c1ccc(OC)c(OC)c1 (stereo not given)	·	16.5	-0.722	76.9*	0.8
Cc1ccc(CN2CC(C(=O)Nc3ccc4c(C)cc(=O)oc4c3)CC2=O)cc1 (stereo not given)	·	-378.9	0.013	6.4	4.5
CC(=O)c1cnn(-c2ccccc2)c1C	-0.238	-15.2	-0.257	-54.5	-8.3
O=C(N/N=C/c1nn(-c2ccccc2)cc1-c1ccc(Cl)cc1)c1ccncc1	0.405	-52.3	-0.603	47.4	60.2*
Cn1nc(C(=O)Nc2cccc(C(F)(F)F)c2)ccc1=O	·	-2.0	-0.858	15.1	98.6*
O=C(CCC1N=C2c3ccccc3N=C(SCc3cccc(Cl)c3)N2C1=O)NCc1ccco1 (stereo not given)	·	-79.3	-0.805	58.7*	29.1
COc1cc(OC)cc(C(=O)N[C@H](C(=O)OCC(=O)Nc2ccc(C(N)=O)cc2)C(C)C)c1	·	31.9	1.24	9.8	55.9*
O=C1C2C3c4ccccc4C(c4ccccc43)C2C(=O)N1/N=C/c1cccc(O)c1 (stereo not given)	-0.222	8.1	1.01	5.7	97.0*
CC(C)Cn1c(N)c(C(=O)COC(=O)c2cc(-c3ccccc3)nc3ccccc23)c(=O)n(C)c1=O	0.426	-102.1	0.814	13.7	99.5*
O=c1cc(Nc2ccc3c(c2)OCO3)[nH]c(=O)n1-c1ccc(Br)cc1	·	-2.2	-1.07	0.9	99.2*

Compound activity deposited in PubChem BioAssay by several laboratories.
